B1: unnamed (peptide)
chain: MSPLGAPPPPPHKDH
B2: unnamed (peptide)
chain: NPTKSPPPPPSPSTM

biological target: AgAbp1; test: SPOT peptide array binding signal intensity (averaged, normalized) (arbitrary units (background-subtracted, floor 0; scale differs between SH3 domains)); higher = stronger binding of the SH3 domain to the peptide
Summary of the method: (§1)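 GST-fused SH3 domains, from four yeast species, were produced in E. coli BL21(DE3) and captured on glutathione Sepharose. Membranes of cellulose carrying synthetic 15-mer peptides, in which cysteines had been replaced by serines, were exposed to each domain at 10 μg/ml overnight at 4°C in TBS-based blocking buffer. After anti-GST antibody, an HRP anti-mouse secondary and luminol, spots were imaged and quantified using Genespotter. Binding signal is normalized and background-subtracted spot intensity, averaged over replicates, in arbitrary units that differ between domains.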

Binder	SPOT peptide array binding signal intensity
B1	≤ 0
B2	≤ 0

biological target: AgBbc1; test: as above
Summary of the method: as §1

Binder	SPOT peptide array binding signal intensity
B1	≤ 0
B2	≤ 0

biological target: AgBem1-D1; test: as above
Summary of the method: as §1

Binder	SPOT peptide array binding signal intensity
B1	≤ 0
B2	26

biological target: AgBzz1-D1; test: as above
Summary of the method: as §1

Binder	SPOT peptide array binding signal intensity
B1	6.5
B2	126

biological target: AgBzz1-D2; test: as above
Summary of the method: as §1

Binder	SPOT peptide array binding signal intensity
B1	9
B2	63.5

biological target: AgCyk3; test: as above
Summary of the method: as §1

Binder	SPOT peptide array binding signal intensity
B1	1
B2	≤ 0

biological target: AgFus1; test: as above
Summary of the method: as §1

Binder	SPOT peptide array binding signal intensity
B1	1.5
B2	≤ 0

biological target: AgHof1; test: as above
Summary of the method: as §1

Binder	SPOT peptide array binding signal intensity
B1	≤ 0
B2	7

biological target: AgHse1; test: as above
Summary of the method: as §1

Binder	SPOT peptide array binding signal intensity
B1	23
B2	16

biological target: AgLsb1; test: as above
Summary of the method: as §1

Binder	SPOT peptide array binding signal intensity
B1	≤ 0
B2	1.25

biological target: AgLsb4; test: as above
Summary of the method: as §1

Binder	SPOT peptide array binding signal intensity
B1	≤ 0
B2	≤ 0

biological target: AgMyo5; test: as above
Summary of the method: as §1

Binder	SPOT peptide array binding signal intensity
B1	449
B2	232

biological target: AgNbp2; test: as above
Summary of the method: as §1

Binder	SPOT peptide array binding signal intensity
B1	5
B2	≤ 0

biological target: AgRvs167; test: as above
Summary of the method: as §1

Binder	SPOT peptide array binding signal intensity
B1	1
B2	≤ 0

biological target: AgSho1; test: as above
Summary of the method: as §1

Binder	SPOT peptide array binding signal intensity
B1	4
B2	≤ 0

biological target: AgSla1-D1-D2; test: as above
Summary of the method: as §1

Binder	SPOT peptide array binding signal intensity
B1	2
B2	≤ 0

biological target: AgSla1-D3; test: as above
Summary of the method: as §1

Binder	SPOT peptide array binding signal intensity
B1	≤ 0
B2	128

biological target: CaAbp1-D1; test: as above
Summary of the method: as §1

Binder	SPOT peptide array binding signal intensity
B1	≤ 0
B2	7

biological target: CaAbp1-D2; test: as above
Summary of the method: as §1

Binder	SPOT peptide array binding signal intensity
B1	≤ 0
B2	≤ 0

biological target: CaBbc1; test: as above
Summary of the method: as §1

Binder	SPOT peptide array binding signal intensity
B1	0.5
B2	≤ 0

biological target: CaBem1-D1; test: as above
Summary of the method: as §1

Binder	SPOT peptide array binding signal intensity
B1	≤ 0
B2	5

biological target: CaBzz1-D1; test: as above
Summary of the method: as §1

Binder	SPOT peptide array binding signal intensity
B1	10
B2	3240

biological target: CaBzz1-D2; test: as above
Summary of the method: as §1

Binder	SPOT peptide array binding signal intensity
B1	3.25
B2	1620

biological target: CaCyk3; test: as above
Summary of the method: as §1

Binder	SPOT peptide array binding signal intensity
B1	≤ 0
B2	7.5

biological target: CaFus1; test: as above
Summary of the method: as §1

Binder	SPOT peptide array binding signal intensity
B1	42
B2	60

biological target: CaHof1; test: as above
Summary of the method: as §1

Binder	SPOT peptide array binding signal intensity
B1	0.75
B2	≤ 0

biological target: CaHse1; test: as above
Summary of the method: as §1

Binder	SPOT peptide array binding signal intensity
B1	5.75
B2	4

biological target: CaLsb1; test: as above
Summary of the method: as §1

Binder	SPOT peptide array binding signal intensity
B1	0.75
B2	0.5

biological target: CaLsb4; test: as above
Summary of the method: as §1

Binder	SPOT peptide array binding signal intensity
B1	≤ 0
B2	≤ 0

biological target: CaMyo5; test: as above
Summary of the method: as §1

Binder	SPOT peptide array binding signal intensity
B1	46.5
B2	48

biological target: CaNbp2; test: as above
Summary of the method: as §1

Binder	SPOT peptide array binding signal intensity
B2	45

biological target: CaRvs167; test: as above
Summary of the method: as §1

Binder	SPOT peptide array binding signal intensity
B2	0.667

biological target: CaRvs167-3; test: as above
Summary of the method: as §1

Binder	SPOT peptide array binding signal intensity
B2	1

biological target: CaSho1; test: as above
Summary of the method: as §1

Binder	SPOT peptide array binding signal intensity
B2	10.5

biological target: CaSla1-D1-D2; test: as above
Summary of the method: as §1

Binder	SPOT peptide array binding signal intensity
B2	49

biological target: CaSla1-D3; test: as above
Summary of the method: as §1

Binder	SPOT peptide array binding signal intensity
B2	30

biological target: ScAbp1; test: as above
Summary of the method: as §1

Binder	SPOT peptide array binding signal intensity
B2	≤ 0

biological target: ScBbc1; test: as above
Summary of the method: as §1

Binder	SPOT peptide array binding signal intensity
B2	≤ 0

biological target: ScBem1-D1; test: as above
Summary of the method: as §1

Binder	SPOT peptide array binding signal intensity
B2	≤ 0

biological target: ScBzz1-D1; test: as above
Summary of the method: as §1

Binder	SPOT peptide array binding signal intensity
B2	274

biological target: ScBzz1-D2; test: as above
Summary of the method: as §1

Binder	SPOT peptide array binding signal intensity
B2	22

biological target: ScCyk3; test: as above
Summary of the method: as §1

Binder	SPOT peptide array binding signal intensity
B2	≤ 0

biological target: ScFus1; test: as above
Summary of the method: as §1

Binder	SPOT peptide array binding signal intensity
B2	≤ 0

biological target: ScHof1; test: as above
Summary of the method: as §1

Binder	SPOT peptide array binding signal intensity
B2	1

biological target: ScHse1; test: as above
Summary of the method: as §1

Binder	SPOT peptide array binding signal intensity
B2	21.5

biological target: ScLsb1; test: as above
Summary of the method: as §1

Binder	SPOT peptide array binding signal intensity
B2	≤ 0

biological target: ScLsb2; test: as above
Summary of the method: as §1

Binder	SPOT peptide array binding signal intensity
B2	≤ 0

biological target: ScLsb3; test: as above
Summary of the method: as §1

Binder	SPOT peptide array binding signal intensity
B2	≤ 0

biological target: ScLsb4; test: as above
Summary of the method: as §1

Binder	SPOT peptide array binding signal intensity
B2	≤ 0

biological target: ScMyo3; test: as above
Summary of the method: as §1

Binder	SPOT peptide array binding signal intensity
B2	771

biological target: ScMyo5; test: as above
Summary of the method: as §1

Binder	SPOT peptide array binding signal intensity
B2	343

biological target: ScNbp2; test: as above
Summary of the method: as §1

Binder	SPOT peptide array binding signal intensity
B2	47.5

biological target: ScPex13; test: as above
Summary of the method: as §1

Binder	SPOT peptide array binding signal intensity
B2	80

biological target: ScRvs167; test: as above
Summary of the method: as §1

Binder	SPOT peptide array binding signal intensity
B2	≤ 0

biological target: ScSho1; test: as above
Summary of the method: as §1

Binder	SPOT peptide array binding signal intensity
B2	18

biological target: ScSla1-D1-D2; test: as above
Summary of the method: as §1

Binder	SPOT peptide array binding signal intensity
B2	≤ 0

biological target: ScSla1-D3; test: as above
Summary of the method: as §1

Binder	SPOT peptide array binding signal intensity
B2	11.5

biological target: SpAbp1-D1; test: as above
Summary of the method: as §1

Binder	SPOT peptide array binding signal intensity
B2	≤ 0

biological target: SpBbc1; test: as above
Summary of the method: as §1

Binder	SPOT peptide array binding signal intensity
B2	≤ 0

biological target: SpBzz1-D1; test: as above
Summary of the method: as §1

Binder	SPOT peptide array binding signal intensity
B2	548

biological target: SpBzz1-D2; test: as above
Summary of the method: as §1

Binder	SPOT peptide array binding signal intensity
B2	7.25

biological target: SpCyk3; test: as above
Summary of the method: as §1

Binder	SPOT peptide array binding signal intensity
B2	4

biological target: SpHof1; test: as above
Summary of the method: as §1

Binder	SPOT peptide array binding signal intensity
B2	1.25

biological target: SpHof1-2; test: as above
Summary of the method: as §1

Binder	SPOT peptide array binding signal intensity
B2	4

biological target: SpHof1-3; test: as above
Summary of the method: as §1

Binder	SPOT peptide array binding signal intensity
B2	0.5

biological target: SpHse1; test: as above
Summary of the method: as §1

Binder	SPOT peptide array binding signal intensity
B2	94

biological target: SpLsb1; test: as above
Summary of the method: as §1

Binder	SPOT peptide array binding signal intensity
B2	1

biological target: SpLsb4; test: as above
Summary of the method: as §1

Binder	SPOT peptide array binding signal intensity
B2	≤ 0

biological target: SpMyo1; test: as above
Summary of the method: as §1

Binder	SPOT peptide array binding signal intensity
B2	468

biological target: SpNbp2; test: as above
Summary of the method: as §1

Binder	SPOT peptide array binding signal intensity
B2	≤ 0

biological target: SpPex13; test: as above
Summary of the method: as §1

Binder	SPOT peptide array binding signal intensity
B2	≤ 0

biological target: SpRvs167; test: as above
Summary of the method: as §1

Binder	SPOT peptide array binding signal intensity
B2	2

biological target: SpSla1-D1-D2; test: as above
Summary of the method: as §1

Binder	SPOT peptide array binding signal intensity
B2	≤ 0

biological target: SpSla1-D3; test: as above
Summary of the method: as §1

Binder	SPOT peptide array binding signal intensity
B2	≤ 0

Source: the supplement of paper PMC4466140
